Experimental data as given in the supplement of paper PMC8728848.
Many of the other results were omitted from the sample, so the strongest signals are more common in it than they were.

Tests used:
Test in all cases: glycan array binding signal (z-score within array); higher = stronger binding
Settings in all cases: glycan notation: IUPAC condensed, linker removed
[1] = biological target: Fuc(a1-2)Gal(b1-4)Fuc(a1-3)]GlcNAc(b1-2)Man(a1-3)[Fuc(a1-2)Gal(b1-4)[Fuc(a1-3)]GlcNAc(b1-2)Man(a1-6)]Man(b1-4)GlcNAc(b1-4)GlcNAc
Procedure, shortened: (§1)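 The Consortium for Functional Glycomics database supplied 3228 glycan arrays, of which those lacking an available protein sequence were dropped. The binding signal, a within-array Z-score, was averaged across arrays of the same protein sequence and across linkers. Negative scores can be read as non-binding.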

[2] = biological target: Fuc(a1-2)[Gal(a1-4)]Gal(b1-4)GlcNAc
Procedure, shortened: as §1

[3] = biological target: Fuc(a1-2)[GalNAc(a1-3)]Gal(b1-3)GlcNAc(b1-3)GalNAc
Procedure, shortened: as §1

[4] = biological target: Fuc(a1-4)GlcNAc
Procedure, shortened: as §1

[5] = biological target: Gal(a1-3)Gal(b1-3)GlcNAc
Procedure, shortened: as §1

[6] = biological target: Gal(a1-3)Gal(b1-3)GlcNAc(b1-2)Man
Procedure, shortened: as §1

[7] = biological target: Gal(a1-3)Gal(b1-3)GlcNAc(b1-6)GalNAc
Procedure, shortened: as §1

[8] = biological target: Gal(a1-3)Gal(b1-4)GlcNAc(b1-2)Man(a1-3)[Gal(a1-3)Gal(b1-4)GlcNAc(b1-2)Man(a1-6)]Man(b1-4)GlcNAc(b1-4)GlcNAc
Procedure, shortened: as §1

[9] = biological target: Gal(a1-3)Gal(b1-4)[Fuc(a1-3)]GlcNAc(b1-2)Man(a1-3)[Gal(a1-3)Gal(b1-4)[Fuc(a1-3)]GlcNAc(b1-2)Man(a1-6)]Man(b1-4)GlcNAc(b1-4)GlcNAc
Procedure, shortened: as §1

[10] = biological target: Gal(a1-3)[Gal(a1-4)]Gal(b1-4)GlcNAc
Procedure, shortened: as §1

[11] = biological target: Gal(a1-4)Gal(b1-4)Gal
Procedure, shortened: as §1

[12] = biological target: Gal(a1-4)Gal(b1-4)GlcNAc
Procedure, shortened: as §1

[13] = biological target: Gal(a1-4)Gal(b1-4)GlcNAc(b1-2)Man(a1-3)[Gal(a1-4)Gal(b1-4)GlcNAc(b1-2)Man(a1-6)]Man(b1-4)GlcNAc(b1-4)GlcNAc
Procedure, shortened: as §1

[14] = biological target: Gal(a1-4)Gal(b1-4)GlcNAc(b1-3)Gal(b1-4)Glc
Procedure, shortened: as §1

[15] = biological target: Gal(a1-4)GlcNAc
Procedure, shortened: as §1

[16] = biological target: Gal(b1-2)Gal
Procedure, shortened: as §1

[17] = biological target: Gal(b1-3)Gal(b1-4)GlcNAc
Procedure, shortened: as §1

[18] = biological target: Gal(b1-3)GalNAc
Procedure, shortened: as §1

[19] = biological target: Gal(b1-3)GalNAc(a1-3)[Fuc(a1-2)]Gal(b1-4)GlcNAc
Procedure, shortened: as §1

[20] = biological target: Gal(b1-3)GlcNAc(a1-3)Gal(b1-4)GlcNAc
Procedure, shortened: as §1

[21] = biological target: Gal(b1-3)GlcNAc(b1-3)Gal(b1-4)GlcNAc(b1-2)Man(a1-3)[Gal(b1-3)GlcNAc(b1-3)Gal(b1-4)GlcNAc(b1-2)Man(a1-6)]Man(b1-4)GlcNAc(b1-4)GlcNAc
Procedure, shortened: as §1

[22] = biological target: Gal(b1-3)GlcNAc(b1-6)GalNAc
Procedure, shortened: as §1

[23] = biological target: Gal(b1-3)[Fuc(a1-4)]GlcNAc(b1-3)Gal(b1-4)[Fuc(a1-3)]GlcNAc
Procedure, shortened: as §1

[24] = biological target: Gal(b1-4)Glc6S
Procedure, shortened: as §1

[25] = biological target: Gal(b1-4)GlcNAc(a1-6)Gal(b1-4)GlcNAc
Procedure, shortened: as §1

[26] = biological target: Gal(b1-4)GlcNAc(b1-2)Man(a1-3)Man(b1-4)GlcNAc(b1-4)GlcNAc
Procedure, shortened: as §1

[27] = biological target: Gal(b1-4)GlcNAc(b1-2)Man(a1-3)[Gal(b1-4)GlcNAc(b1-2)Man(a1-6)]Man(b1-4)GlcNAc(b1-4)GlcNAc
Procedure, shortened: as §1

[28] = biological target: Gal(b1-4)GlcNAc(b1-2)Man(a1-3)[Man(a1-6)]Man(b1-4)GlcNAc(b1-4)GlcNAc
Procedure, shortened: as §1

[29] = biological target: Gal(b1-4)GlcNAc(b1-2)Man(a1-6)Man(b1-4)GlcNAc(b1-4)GlcNAc
Procedure, shortened: as §1

[30] = biological target: Gal(b1-4)GlcNAc(b1-2)Man(a1-6)[GlcNAc(b1-2)Man(a1-3)]Man(b1-4)GlcNAc(b1-4)GlcNAc
Procedure, shortened: as §1

[31] = biological target: Gal(b1-4)GlcNAc(b1-3)[Gal(b1-4)GlcNAc(b1-6)]Gal(b1-4)GlcNAc
Procedure, shortened: as §1

[32] = biological target: Gal3S(b1-4)Glc6S
Procedure, shortened: as §1

[33] = biological target: Gal6S(b1-3)GlcNAc6S
Procedure, shortened: as §1

[34] = biological target: Gal6S(b1-4)Glc6S
Procedure, shortened: as §1

[35] = biological target: Gal6S(b1-4)GlcNAc
Procedure, shortened: as §1

[36] = biological target: Gal6S(b1-4)GlcNAc6S
Procedure, shortened: as §1

[37] = biological target: GalNAc(b1-6)GalNAc
Procedure, shortened: as §1

[38] = biological target: GlcNAc(a1-4)Gal(b1-3)GlcNAc
Procedure, shortened: as §1

[39] = biological target: GlcNAc(b1-2)[GlcNAc(b1-6)]Man(a1-6)[GlcNAc(b1-2)Man(a1-3)]Man(b1-4)GlcNAc(b1-4)GlcNAc
Procedure, shortened: as §1

[40] = biological target: GlcNAc(b1-3)Fuc
Procedure, shortened: as §1

[41] = biological target: GlcNAc(b1-3)Gal(b1-4)GlcNAc(b1-3)GalNAc
Procedure, shortened: as §1

[42] = biological target: GlcNAc(b1-3)Gal(b1-4)GlcNAc(b1-3)[GlcNAc(b1-3)Gal(b1-4)GlcNAc(b1-3)]GalNAc
Procedure, shortened: as §1

[43] = biological target: GlcNAc(b1-3)Gal(b1-4)GlcNAc(b1-6)[Gal(b1-3)]GalNAc
Procedure, shortened: as §1

[44] = biological target: GlcNAc(b1-4)GlcNAc
Procedure, shortened: as §1

[45] = biological target: GlcNAc(b1-4)GlcNAc(b1-4)GlcNAc(b1-4)GlcNAc(b1-4)GlcNAc
Procedure, shortened: as §1

[46] = biological target: Kdn(a2-6)Gal(b1-4)GlcNAc
Procedure, shortened: as §1

[47] = biological target: Man(b1-4)GlcNAc
Procedure, shortened: as §1

[48] = biological target: Neu5Ac(a2-3)Gal(b1-3)GlcNAc(b1-2)Man
Procedure, shortened: as §1

[49] = biological target: Neu5Ac(a2-3)Gal(b1-3)[Fuc(a1-4)]GlcNAc(b1-3)Gal(b1-3)[Fuc(a1-4)]GlcNAc
Procedure, shortened: as §1

[50] = biological target: Neu5Ac(a2-3)Gal(b1-3)[Neu5Ac(a2-6)]GalNAc
Procedure, shortened: as §1

[51] = biological target: Neu5Ac(a2-3)Gal(b1-4)GlcNAc
Procedure, shortened: as §1

[52] = biological target: Neu5Ac(a2-3)Gal(b1-4)GlcNAc(b1-3)Gal(b1-4)GlcNAc(b1-3)Gal(b1-4)GlcNAc(b1-2)Man(a1-3)[Neu5Ac(a2-3)Gal(b1-4)GlcNAc(b1-3)Gal(b1-4)GlcNAc(b1-3)Gal(b1-4)GlcNAc(b1-2)Man(a1-6)]GalNAc
Procedure, shortened: as §1

[53] = biological target: Neu5Ac(a2-3)Gal(b1-4)[Fuc(a1-3)]GlcNAc(b1-3)Gal(b1-4)GlcNAc
Procedure, shortened: as §1

[54] = biological target: Neu5Ac(a2-3)Gal(b1-4)[Fuc(a1-3)]GlcNAc(b1-6)[Gal(b1-3)]GalNAc
Procedure, shortened: as §1

[55] = biological target: Neu5Ac(a2-3)[GalNAc(b1-4)]Gal(b1-4)Glc
Procedure, shortened: as §1

[56] = biological target: Neu5Ac(a2-6)GalNAc(b1-4)GlcNAc6S
Procedure, shortened: as §1

[57] = biological target: Neu5Gc(a2-6)GalNAc
Procedure, shortened: as §1

B1: Epa12 (Candida glabrata) (protein)
chain: MGSSHHHHHHSSGLVPRGSHMLEPDNSLQIFDSFLSNPSKYPLGCSPKITNPKKGLSMELYSYPYRKKGSHPCWDPAYLDPNFPRVGYKKNKLIARVDGVSGDINFNFHPKRQCTPIADYLPPNFNYNEPITTTNFTMLLYGYFKPKVTGLHTFDISADDLLFMNFGAGNAFDCCRRDSTADTFGNYVAWAIWGRRIVRNKLTVRLDKGIYYPLRLFFNNRDYYGQMRLTFKTEHGSERITDFSDYFFSVDDTSEGCPGLITYESECADVKSSTVLETDYITIQAEKE
glycan array binding signal (z-score) [1]: -0.132
glycan array binding signal (z-score) [2]: 4.84
glycan array binding signal (z-score) [3]: -0.345
glycan array binding signal (z-score) [4]: -0.241
glycan array binding signal (z-score) [5]: 1.71
glycan array binding signal (z-score) [6]: 3.52
glycan array binding signal (z-score) [7]: 4.44
glycan array binding signal (z-score) [8]: 2.04
glycan array binding signal (z-score) [9]: -0.179
glycan array binding signal (z-score) [10]: 1.17
glycan array binding signal (z-score) [11]: -0.269
glycan array binding signal (z-score) [12]: 3.53
glycan array binding signal (z-score) [13]: 0.51
glycan array binding signal (z-score) [14]: 1.9
glycan array binding signal (z-score) [15]: 5.7
glycan array binding signal (z-score) [16]: 0.125
glycan array binding signal (z-score) [17]: 3.49
glycan array binding signal (z-score) [18]: 0.135
glycan array binding signal (z-score) [19]: -0.255
glycan array binding signal (z-score) [20]: -0.242
glycan array binding signal (z-score) [21]: -0.34
glycan array binding signal (z-score) [22]: -0.093
glycan array binding signal (z-score) [23]: -0.311
glycan array binding signal (z-score) [24]: 3.51
glycan array binding signal (z-score) [25]: 3.61
glycan array binding signal (z-score) [26]: -0.259
glycan array binding signal (z-score) [27]: 0.425
glycan array binding signal (z-score) [28]: -0.214
glycan array binding signal (z-score) [29]: -0.206
glycan array binding signal (z-score) [30]: -0.119
glycan array binding signal (z-score) [31]: -0.194
glycan array binding signal (z-score) [32]: -0.255
glycan array binding signal (z-score) [33]: 3.83
glycan array binding signal (z-score) [34]: 7.51
glycan array binding signal (z-score) [35]: 1.98
glycan array binding signal (z-score) [36]: 8.69
glycan array binding signal (z-score) [37]: -0.347
glycan array binding signal (z-score) [38]: -0.483
glycan array binding signal (z-score) [39]: -0.332
glycan array binding signal (z-score) [40]: -0.36
glycan array binding signal (z-score) [41]: -0.307
glycan array binding signal (z-score) [42]: -0.348
glycan array binding signal (z-score) [43]: -0.32
glycan array binding signal (z-score) [44]: -0.359
glycan array binding signal (z-score) [45]: -0.032
glycan array binding signal (z-score) [46]: -0.005
glycan array binding signal (z-score) [47]: -0.301
glycan array binding signal (z-score) [48]: -0.336
glycan array binding signal (z-score) [49]: -0.342
glycan array binding signal (z-score) [50]: -0.335
glycan array binding signal (z-score) [51]: -0.321
glycan array binding signal (z-score) [52]: -0.239
glycan array binding signal (z-score) [53]: -0.251
glycan array binding signal (z-score) [54]: -0.245
glycan array binding signal (z-score) [55]: -0.34
glycan array binding signal (z-score) [56]: -0.36
glycan array binding signal (z-score) [57]: -0.309
